Experimental data as given in the supplement of paper PMC6555819.

What was measured:
Assay in all cases: PBM binding z-score (relative to random genomic background probes); higher = stronger binding; sequences stand for … in GC…GCGATTGACAGCGTAGAATGAAGG
[1] = system: RARb homodimer (NR concentration 270 nM)
How it was run: (§1)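 Custom Agilent 4×180K protein-binding microarrays carried double-stranded probes. Their 34-nt variable regions held direct-repeat seeds, single-nucleotide variants, half-site ablations and random human genomic background sequences. Arrays were incubated 1 h with ligand-free nuclear receptor dimers in PBS pH 7.4, 2% milk, 0.02% Triton X-100, 1 mM DTT, 0.2 mg/mL BSA and 0.4 mg/ml salmon testes DNA. Antibodies against each partner (one per run) detected binding, and scanned fluorescence was regression-normalized. Binding z-scores use random background probes as reference.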

[2] = system: RARg:RXRa (NR concentration 270 nM, RXRa partner concentration 90 nM)
How it was run: as §1

[3] = system: RARg homodimer (NR concentration 270 nM)
How it was run: as §1

[4] = system: RXRa DBDmut IVT, anti-RXR (DBD mutation: RXRa K156A/R161A, NR concentration 90 nM)
How it was run: as §1

[5] = system: RXRa homodimer (NR concentration 180 nM)
How it was run: as §1

[6] = system: THRa:RXRa (NR concentration 90 nM, RXRa partner concentration 90 nM)
How it was run: as §1

[7] = system: THRa homodimer (NR concentration 90 nM)
How it was run: as §1

[8] = system: VDR homodimer (NR concentration 270 nM)
How it was run: as §1

Sequence | PBM binding z-score [1] | PBM binding z-score [2] | PBM binding z-score [3] | PBM binding z-score [4] | PBM binding z-score [5] | PBM binding z-score [6] | PBM binding z-score [7] | PBM binding z-score [8]
AATACAGGGTCATCGTCGGCCAGAGTACGCACAG | 3.96 | 5.6 | 5.02 | 3.4 | 6.37 | 4.1 | 1.64 | 3.57
GATACAGGGTCAGCTAGAGGCCCGAGTATGGAAA | 2.47 | 4.74 | 3.86 | 1.21 | 4.25 | 2.49 | 0.0608 | 0.402
ACTAGCAGGCCTAGTTTGGGTCACTCAAACAAAG | 1.42 | 0.276 | 0.565 | -0.626 | 0.395 | 1.91 | 0.883 | 0.0469
GCTGCTAGGTCAACTGATGGTCAGCTGAAGCTCG | 3.56 | 5.1 | 5.51 | 1.55 | 2.82 | 3.12 | 1.05 | -0.0434
TCTATTAGTTGATTAGGGCAGCCGAAACAGCGGA | 0.418 | 0.585 | 0.628 | 1.14 | 0.439 | 0.393 | 0.285 | 0.654
TAGCCTAGGTCAGATGGGGCCAGTATACGCTATA | 2.71 | 2.98 | 3.65 | -0.279 | 1.62 | 4.6 | 0.386 | 0.0236
CCAGACAGGTGAAAAGGTAACTCAGCCTCGATTA | 1.49 | 1.96 | 0.973 | 0.272 | 1.52 | 0.971 | 0.514 | -0.0428
TGAATGAGGTTATAAGATCAGGGAACGTTGCAAA | 0.0745 | 1.3 | 0.836 | 0.756 | 1.86 | 1.71 | -0.0262 | 0.362
GCTTGTAGATTAAGGTTAAGAAAGACTAAGCTAA | 0.241 | 0.49 | 0.267 | 0.113 | 0.645 | 2.08 | 0.778 | -0.232
GCGACTGGGGCGAAGCAGGTTACCATAAGGTTGG | 0.22 | -0.0926 | -0.296 | -1.11 | 0.0577 | 1.5 | -0.185 | -0.569
CCGACTGGGGCAGAAGGTTACCATAAGCCAGCCC | 1.53 | 1.14 | 0.806 | -0.593 | 1.04 | 0.31 | -0.571 | 0.083
ATGTGTAGGTTAGCTGGGGTCATTCAGACTAGGC | 3.72 | 4.37 | 3.19 | 2.08 | 5.51 | 5.15 | 3.53 | 5.92
ATCGAAAGGTCGACGAGGTGAGTGTACACCGTTT | 3.22 | 4.45 | 4.1 | 1.71 | 4.92 | 3.71 | 1.21 | 1.52
CTCGAAAGGTCGTGCTCAGGTGAGTATTCCAAAC | 3.11 | 5.04 | 3.61 | 2.25 | 4.55 | 4.04 | 1.31 | 0.806
CCTAGTAGGTCAGGAGGTCACACACCGGATATGA | 5.24 | 7.25 | 6.37 | 1.03 | 7.18 | 3.91 | 2.34 | 3.13
TCATATAGGTAATGCAGGTGAAAGTCGGCATCTA | 0.531 | 0.489 | 0.438 | 1.04 | 0.993 | 1.1 | 0.297 | 0.176
TAGTCTAGGTCATGGGCCAGTATACCACGCGAAC | 3.09 | 4.03 | 4.4 | 0.663 | 3.44 | 3.3 | 2.25 | 0.773
AGAATGAGGTTACCAAACATCAGGGAAACGCTTG | 0.501 | 1.92 | 1.75 | 1.15 | 2.56 | 2.59 | 0.726 | 0.159
ATCGAAAGGTCGTGAGTTGAGTATACAGAAAGGC | 2.4 | 4.08 | 3.7 | 1.49 | 4.88 | 2.32 | 0.26 | 1.49

Sequence | PBM binding z-score [1] | PBM binding z-score [2] | PBM binding z-score [3] | PBM binding z-score [4] | PBM binding z-score [5] | PBM binding z-score [6] | PBM binding z-score [7] | PBM binding z-score [8]
CCGACTGGGGCATAAGGATACCATAAGCCAGCCC | -0.129 | -0.00817 | 0.301 | -0.682 | 0.0556 | 0.92 | 0.5 | -0.401
TTACCAAGGTGAAAGGACGTTGATGCACGCCTTG | 0.523 | 0.792 | 0.651 | -0.0859 | 0.819 | 1.36 | 0.386 | -0.00942
CGAACTAAGTCAAGGACAGTGAATCTCCGCACGC | 0.164 | 0.0358 | 0.274 | 0.417 | -0.164 | 1.45 | 1.12 | -0.0534
ATGTCTAGGTAAAGATAGTTCAGTGAATGCAAAT | 0.94 | 0.598 | 0.794 | -0.0644 | 0.151 | 0.506 | -0.0958 | 0.431
AGAATGAGGTTATACGTAGATCAGTGAAGAAAGT | 0.6 | 1.71 | 1.14 | 1.92 | 2.12 | 1.99 | 0.44 | 0.703
GCATATAGGTAATACAAGGGGAAAGTCCGATTGT | -0.0469 | 0.247 | 0.368 | 0.734 | 0.3 | 1.94 | -0.473 | 0.0263
AGAATGAGGTTTTACGTAGATCAGGGAAGAAAGT | -0.169 | -0.132 | 0.114 | 0.185 | -0.108 | 0.3 | 0.0915 | 0.172
CCTAGCAGGCCAATTTGGGTCACTCAAGGCTTGA | 2.08 | 0.9 | 1.21 | 0.0247 | 0.826 | 3.86 | 0.606 | -0.23
TAGCCTAGGTCATGGGGCAGTATACCACGCGAAC | 2.71 | 4.3 | 4.2 | 0.354 | 3.61 | 3.23 | 1.44 | 0.585
TCATATACGTAAATGCTAGGTGAAAGTCCGATCT | 0.562 | 0.251 | 0.209 | 1.77 | 0.598 | 0.97 | 0.696 | 0.147
TCTGCTAGGTTAGTTGGTCAGCTAACGAGCTGCC | -0.0655 | 0.00476 | -0.189 | -0.0929 | -0.323 | -0.551 | -1.24 | -1.15
TCTCGGAGTACACGAAGGTCAGAGCTTTCCAGAG | 3.09 | 2.44 | 2.29 | 1.01 | 1.77 | 1.58 | -0.377 | 2.03
GCGATTGGGGCAAAGCAGGTTACCATAAGGTTGG | 1.1 | 0.454 | 0.635 | 0.0691 | 0.619 | 3.01 | 0.281 | 0.0482
CCTTACGGGACACTCCAGGTTATAGCATCGGAGT | 0.585 | 0.478 | 0.691 | 0.129 | 0.276 | 1.84 | 0.457 | 0.239
TGTCAAAGTTCAAAGGAAACGTAAGTATCCACAC | 3.37 | 5.07 | 5.18 | 3.95 | 4.12 | 1.62 | -0.452 | 3.4
GCATATAGGTAATACAAGGTGAAGGTCCGATTGT | 1.04 | 0.61 | 0.653 | 0.103 | 0.694 | 4.08 | 1.09 | -0.214
ATCGAAAGGTGGAAGGTGAGTATACCCACCCGAA | 0.363 | 0.767 | 0.717 | -1.21 | 1.12 | 0.406 | -0.497 | 0.146
TCTGCTAGGTCAGTTGGTCAGTTAACGAGCTGCC | 2.57 | 2.69 | 3.81 | 0.618 | 0.575 | 1.34 | 0.247 | -0.347
AGTCAAAGTTCATGACGAGGTAACGTAAAGCACG | 3.83 | 6.13 | 5.76 | 4.29 | 4.9 | 4.23 | 1.02 | 4.11

Sequence | PBM binding z-score [1] | PBM binding z-score [2] | PBM binding z-score [3] | PBM binding z-score [4] | PBM binding z-score [5] | PBM binding z-score [6] | PBM binding z-score [7] | PBM binding z-score [8]
CCTGCTAGGTCAACGGTCAGCTAAAGCAGCTCGC | 3.72 | 4.6 | 5.11 | 2.02 | 3.13 | 2.79 | 0.878 | 0.529
ATCTCTAGGTAAAGTTCACTGAAAGATCGATAGA | 3.34 | 3.14 | 3.42 | 2.2 | 2.82 | 1.95 | 0.46 | 3.79
TCGAGTAGGTTAGGGGCATTCAAAATGGCGTCGA | 0.918 | 0.367 | 0.48 | 0.614 | 0.622 | 1.06 | 0.276 | 1.43
CGTCCAAGATCAATGCTAGGTCAGTGAAAGCATT | 2.31 | 1.93 | 1.33 | 0.097 | 0.272 | 1.75 | 0.486 | 0.299
TGAATGAGGTTATAAGATCAGGGATCGTTGCAAA | -0.0683 | 1.33 | 0.782 | 0.362 | 2.09 | 1.68 | 0.0696 | 0.406
CTCGAAAGGTCGGTTGAGGTGAGAATACGGATAA | 2.21 | 3 | 3.18 | 0.839 | 2.33 | 4.84 | 1.13 | 0.742
CCGACTGGGGCAGAGAGGTTACCATACCATCCGG | 1.54 | 1.33 | 1.2 | -0.642 | 1.23 | 1.02 | -0.309 | 0.35
ATAGAAAGGTCGAGGTGAGTATAGAGAAAGGGAA | 2.6 | 4.22 | 4.22 | 0.887 | 4.17 | 2.93 | 0.985 | 0.537
TCTTCTAGATCAGCAGGTTAAGAAAGCTGGCCAA | -0.301 | 0.12 | 0.0708 | 0.571 | 0.331 | 0.17 | -0.696 | -0.431
CCCATTAGTTGACCATAAGGGCAACCGAAGCTCG | 2.53 | 1.4 | 0.963 | 0.208 | 0.666 | 2.07 | 1.89 | 1.05
CTCGAAAGGTCGGTTGAGGTGATTATACGGATAA | 2 | 2.51 | 2.53 | 0.846 | 2.12 | 4.96 | 1.15 | 0.404
CCTACTGGGCCATCGGGTCATTGATATCAACGTT | 2.25 | 2.25 | 1.72 | -0.759 | 1.89 | 2.86 | 1.94 | 1.68
TCTATTAGATGAAGGGCAACCGACGAGTCCGTTT | 1.1 | 0.508 | 0.672 | 1.4 | 0.961 | 0.13 | -0.334 | 0.972
AGAATGAGGTTATATGTAGATCAGGGAAGAAAGT | 1.34 | 1.69 | 1.09 | 1.74 | 2.1 | 2.44 | 1.22 | 1.24
TCTAGTAGATCAATAGAGGTTAAGAAAGTGCGCT | 1.38 | 0.728 | 0.2 | 0.439 | 1.56 | 2.09 | -0.79 | 0.312
CTACCAAGGTGAACAAGGTCTTTGATTACTATTC | 1.24 | 0.878 | 0.946 | 0.886 | 0.789 | 2.52 | 1.42 | 0.414
CCAACTAGGTCAGAACAGGACAGTGAAGGATGAT | 2.43 | 2.41 | 3.03 | 1.3 | 1.22 | 3.67 | 0.727 | 0.723
TATAGCAGGCCAGAGGGTCACTCAAGAGGTACGG | 2.58 | 2.61 | 2.09 | -1 | 2.67 | 1.76 | -0.288 | 0.651
GGAACGAGGGCAAGTCGATAGCAGAGTTTGATGG | 1.18 | 1.36 | 2 | 1.89 | 0.701 | 0.983 | -0.0774 | 1.08
